Hits are enriched below; roughly 2.8% of the tested compounds scored in any of these assays.
CF NFkB block: inhibitors of PAF-induced NF-kB signaling, primary screen, cell-based, GFP fluorescence, uHTS | KKLEB NF-kB-GFP reporter, GFP fluorescence overnight | inhibition, % at 5 µM | 360,000 tested, 0.86% active | AID 588850, 2011;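 active means at least 50% inhibition at 5 µM, scaled per plate between neutral and stimulator controls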;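 further: PAF is a Pseudomonas aeruginosa culture filtrate used as stimulus; plate controls were PAF-stimulated DMSO wells for no effect and unstimulated DMSO wells for full effect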
Shn3 3UTR inh: reduction of Shn3 3'UTR firefly luciferase signal, primary screen, Schnurri-3 inhibitor project, cell-based, Clone20 osteoblasts, set 2. Clone20 osteoblast Shn3 3'UTR firefly luciferase, 24 h. inhibition, % at 12.5 µM. 360,000 tested, 0.52% active. AID 588674, 2011;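 active means mean inhibition of at least 75% with every replicate also reaching 75%; inconclusive means mean inhibition at least 75% but some replicate below; inactive means mean inhibition below 75%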;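 further: 0% = median of neutral control wells and 100% = pilot-screen positive control compound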
MITF TRPM1 inh: inhibitors of MITF-dependent TRPM1 promoter reporter, primary screen, cell-based, SK-MEL-5, single point, luciferase; SK-MEL-5 TRPM1 promoter luciferase, 24 h; AID 488899, 2010; 330,000 tested, 0.83% active; inhibition, % at 12.5 µM;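 active means mean inhibition across replicates of 60% or more, whatever share of single replicates reaches that level; inconclusive means some that reach 60%, reason not given; inactive means mean inhibition across replicates below 60%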
Peg3 promoter: Peg3 promoter-driven luciferase inhibitors, primary screen, cell-based, HeLa, luciferase luminescence; inhibition, % at 20 µM; HeLa PEG-Prom luciferase reporter, overnight; AID 588405, 2011; 360,000 tested, 1.7% active;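 active means inhibition of at least 50% at 20 µM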
KKLEB cytotox: cytotoxicity in KKLEB CF airway cells, primary screen, cytotoxicity control for CF NF-kB inhibitor project, cell-based, uHTS, fluorescence assay plates; AID 602141, 2011; KKLEB CF airway cells viability, ATPlite luminescence, overnight; stronger effect = lower value; cells stimulated with P. aeruginosa culture filtrate; activity change (cytotoxicity), % at 5 µM; 360,000 tested, 0.36% active;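 active means corrected activity change at or below -50% at 5 µM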
HIF-2a inh: HIF-2a reporter inhibitors, primary screen, luminescence, 786-0 RCC cells | 786-0 RCC cells HIF-2a reporter, luciferase luminescence, overnight | inhibition, % at 18.8 µM | 360,000 tested, 0.72% active | AID 624352, 2012;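 active means inhibition of the luminescence signal of 40% or more relative to plate controls, in a single-dose primary screen at 18.75 µM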
The depositor's hits bear a star; ? = inconclusive; . = no result given.

SMILES | CF NFkB block | Shn3 3UTR inh | MITF TRPM1 inh | Peg3 promoter | KKLEB cytotox | HIF-2a inh
CCOc1cc(CNCCc2c[nH]c3ccccc23)cc(Cl)c1OC | 8 | 73 | 4 | 62* | 0 | 23
Cc1ccc(CN2Cc3ccc(Br)cc3-n3nncc3C2)cc1 | 11 | 2 | . | -8 | -2 | -3
Cn1cc(/C=C2\C(=O)NC(=O)N(c3ccccc3)C2=O)c2ccccc21 | -1 | 5 | -17 | 22 | -4 | 5
O=c1[nH]c2ccccc2n1C1CCN(C(c2cccs2)c2nnnn2Cc2ccccc2)CC1 (stereo not given) | 86* | 85* | . | 78* | -79* | 0
CC(=O)OC1CC2OC3C=C(C)CCC3(C)C1(C)C21CO1 (stereo not given) | 93* | 98* | . | 108* | -19 | 72*
C=C1C(=O)O[C@@H]2C[C@@H](C)[C@@H]3C=CC(=O)[C@@]3(C)[C@@H](OC(=O)CC(=O)O[C@H]3[C@@H]4C(=C)C(=O)O[C@@H]4C[C@@H](C)[C@@H]4C=CC(=O)[C@]43C)[C@H]12 | 80* | 96* | 98* | 105* | -37 | 97*
CC1(C)C[C@H]2C=C(C=O)[C@]3(C=O)C[C@]3(C)[C@H]2C1 | 77* | 97* | 88* | 105* | -37 | 23
O=C(Nc1cc(Cl)cc(Cl)c1)N1Cc2ccccc2-n2nncc2C1 | -20 | 12 | . | 1 | 6 | 1
CC(C)(O)C(=O)Nc1ccc([N+](=O)[O-])c(C(F)(F)F)c1 | 7 | 17 | 0 | -8 | 8 | 0
COC(=O)C1=C(c2cc3ccccc3s2)C[C@@H]2CC[C@H]1N2C(=O)NCc1ccc(F)cc1 | -12 | 8 | 5 | 22 | -2 | 9
Oc1c(Cl)cccc1Cc1cc(Cl)cc(Cl)c1O | 61* | 26 | -3 | 49 | -19 | -3
C=C[C@@H]1C2=CCOC(=O)C2=CO[C@H]1O[C@@H]1O[C@H](CO)[C@@H](O)[C@H](O)[C@H]1O | 6 | -25 | -6 | -5 | -14 | 13
CN(Cc1cccc(-c2ccncc2)c1)C(=O)Oc1ccccc1Cc1ccccc1 | . | . | . | . | . | 2
O=c1[nH]c2ccccc2n1C1CCN(C(c2nnnn2Cc2ccccc2)C2CC2)CC1 (stereo not given) | 86* | 49 | . | 76* | -79* | -25
CCn1nc(-c2ccccc2)nc2c(=O)n(C)c(=O)nc1-2 | 3 | 8 | 99* | 8 | -16 | 17
COc1ccc(OC(=O)N(C)C[C@H]2OCc3cnnn3CCCC(=O)N([C@H](C)CO)C[C@H]2C)cc1 | 7 | -1 | . | 9 | 1 | 7
O=c1[nH]c2ccccc2n1C1CCN(C(c2nnnn2C2CCCC2)C2CC2)CC1 (stereo not given) | 12 | -11 | . | 11 | 6 | -11
CCN1/C(=C/C=C/C2=[N+](CC)c3ccccc3C2(C)C)C(C)(C)c2ccccc21 | -85 | 79 | . | 96* | -42 | 39*
CC1=CC(C)CC(C)OC(=O)CC(c2ccc(O)cc2)NC(=O)C(Cc2c(Br)[nH]c3ccccc23)N(C)C(=O)C(C)NC(=O)C(C)C1 (stereo not given) | 91* | 67 | 81* | 76* | -81* | 24
Cc1cc(C)cc(N2C(=O)NC(=O)/C(=C/c3cccn3-c3ccc(Cl)cc3)C2=O)c1 | 61* | 75 | 51 | 99* | 1 | 43*
CC1CC2(C)C(=CC1=O)CCC1C3CCC(C)(O)C3(C)CC3OC312 (stereo not given) | 29 | 10 | 19 | -4 | -18 | 17
CCOC(=O)c1c(N)n(CCCOC(=O)c2ccco2)c2nc3ccccc3nc12 | 17 | 14 | 89* | 6 | -3 | -13
Cc1cccc(C)c1-n1nnnc1C(C1CC1)N1CCC(n2c(=O)[nH]c3ccccc32)CC1 (stereo not given) | -34 | 7 | . | 51* | 11 | -7
CCN(CC)c1ccc(N=Cc2c(O)n(CCc3ccc(OC)c(OC)c3)c(=O)[nH]c2=O)cc1 | 3 | 8 | 29 | 69* | -6 | 6
COc1ccc(-c2cc(-c3ccccc3)[n+](C)c(-c3ccccc3)c2)cc1 | 20 | 15 | 66* | 34 | -15 | 17
SMILES | CF NFkB block | Shn3 3UTR inh | MITF TRPM1 inh | Peg3 promoter | KKLEB cytotox | HIF-2a inh
Cc1cccc(N2C(=O)NC(=O)/C(=C\c3cccn3-c3ccc(Cl)cc3)C2=O)c1 | 45 | 40 | ? | 104* | -6 | 14
O=P(/C=C1\OCc2ccccc21)(Oc1ccccc1)Oc1ccccc1 | . | . | . | . | . | -26
Cc1nn(Cc2ccccc2)c(Cl)c1C(=O)NC1CCCc2ccccc21 (stereo not given) | 23 | -17 | -19 | 21 | -6 | -3
c1ccc(CCN2CCCCC2)nc1 | -4 | -6 | -3 | -17 | -4 | 1
COCCCn1c(N)c(C(=O)OCCOC)c2nc3ccccc3nc21 | 0 | -4 | 12 | 27 | -4 | -4
Cc1ccccc1-[n+]1c(-c2ccccc2)cc(-c2ccccc2)cc1-c1ccccc1 | 37 | 30 | 90* | 37 | -6 | -7
COc1ccc(C(c2nnnn2Cc2ccccc2)N2CCC(n3c(=O)[nH]c4ccccc43)CC2)cc1 (stereo not given) | 85* | -11 | . | 74* | -96* | -25
Cn1cccc1/C=C1\C(=O)NC(=O)N(Cc2ccco2)C1=O | 19 | -3 | -13 | 22 | -10 | 14
Brc1ccc2[nH]cc(C=NN3CCCCCC3)c2c1 | -4 | -1 | -5 | -9 | 3 | 3
Cc1ccc(-c2cc(-c3ccc(C)cc3)[n+](-c3ccc(C(=O)O)cc3)c(-c3ccc(C)cc3)c2)cc1 | -4 | 2 | -3 | -14 | -7 | 2
C=C(C)C(Cc1c(OC)ccc(C(=O)/C=C/c2ccc(O)cc2)c1O)OO (stereo not given) | 3 | -86 | -28 | -55 | -17 | -90
O=C1NC(=O)C(CCc2ccncc2)(Cc2cccc(Cl)c2Cl)C(=O)N1c1ccc(Br)cc1 (stereo not given) | 28 | -12 | 12 | 57* | -22 | 24
COc1cc2cc(C(=O)N3CC(COS(C)(=O)=O)c4ccc(O)cc43)[nH]c2c(OC)c1OC (stereo not given) | 88* | 95* | 110* | 99* | -96* | 83*
